Assay outcomes as filed in PubChem.
Pf growth 48h: inhibits P. falciparum growth in the first generation, 48 h | Potency, µM (doses to about 28.7 µM), for inactives: top-dose activity change, negative = inhibition, usual class: inhibitors | P. falciparum luciferase growth in erythrocytes, 48 h | 5.9% of 310,000 active; further: potency means the concentration at half of the fitted maximal effect; on the % scale 0 is the no-effect control and ±100 the full control effect
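Parasite viability was followed by luminescence of a genomically integrated firefly luciferase. Cultures held 0.1% parasitemia at 2% hematocrit (final), incubated under 5% CO2 at 37 C.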
Shiga toxin inh: blocks Shiga toxin action in Vero cells; 9.2% of 290,000 active; Vero cells, Shiga toxin protein synthesis inhibition reporter; inhibition, % at 38.7 µM; in the data active means inhibition mostly above about 28%, no sharp cut-off; inactive means mostly below about 43%; further: 0% is about no effect
Cycloheximide cs: affects cycloheximide protein synthesis inhibition readout, counter-screen; 12% of 300,000 active; cell reporter, cycloheximide protein synthesis inhibition counterscreen; AID 2314; max response, %; in the data active means max response mostly above about 13%, no sharp cut-off; inactive means mostly below about 14%; further: read at 38.3 µM for the half of the compounds with a filed dose; 0% is about no effect
LmPK inhibitor: LmPK (Leishmania mexicana) enzyme inhibition; Q27686; purified LmPK, Kinase-Glo ATP luminescence, 1 h; Potency, µM (titrated, usually from 57.5 µM), without a hit: at the highest dose activity change, negative = inhibition, hits mostly inhibitors; 0.37% of 290,000 active; further: potency means the concentration at half of the fitted maximal effect; on the % scale 0 is the no-effect control and ±100 the full control effect
Target sequence (Q27686 whole entry, looked up): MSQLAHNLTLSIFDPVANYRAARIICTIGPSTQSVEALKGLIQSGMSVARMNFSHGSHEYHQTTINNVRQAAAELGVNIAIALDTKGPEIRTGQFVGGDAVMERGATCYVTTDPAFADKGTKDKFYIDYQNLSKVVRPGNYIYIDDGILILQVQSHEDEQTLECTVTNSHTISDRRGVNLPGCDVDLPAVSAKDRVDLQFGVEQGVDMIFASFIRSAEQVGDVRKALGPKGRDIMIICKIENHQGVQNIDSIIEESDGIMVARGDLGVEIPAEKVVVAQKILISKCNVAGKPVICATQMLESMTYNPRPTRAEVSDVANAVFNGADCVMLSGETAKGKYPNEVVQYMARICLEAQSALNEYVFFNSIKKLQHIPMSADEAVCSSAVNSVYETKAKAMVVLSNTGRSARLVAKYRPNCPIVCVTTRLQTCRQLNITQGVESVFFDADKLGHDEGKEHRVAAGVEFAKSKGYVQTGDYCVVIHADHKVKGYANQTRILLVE
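Screened at intermediate enzyme activity to detect both inhibitors and activators: LmPK at 0.1 nM, with a 0.5 nM enzyme column as activation reference. PEP 0.5 mM, ADP 0.1 mM; ATP detected by luminescence after 1 h.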
Pf growth 96h: inhibits malaria parasite growth, 96 h; P. falciparum luciferase reporter growth, 96 h; Potency, µM (highest dose often 28.7 µM), for the others: top-dose activity change, negative = inhibition, most hits filed as inhibitors; 6.9% of 320,000 active; further: potency means the concentration at half of the fitted maximal effect; on the % scale 0 is the no-effect control and ±100 the full control effect
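Compounds incubated with erythrocytes infected by luciferase-expressing P. falciparum (2% hematocrit, 0.05% parasitemia final) for 96 hours, 37 C in 5% CO2. Growth inhibition scored as decreased luciferase luminescence.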
Active calls of the source: *; ? = inconclusive; . = no result shown; [ ] = remark or other dose. Only some compounds are listed: those with a hit (about 22% of all), similar ones and a draw of the others. Unless noted, the call rests on the fitted dose curve; in most records, active means well fitted inhibition curve with a large enough effect; inconclusive means small, poorly fitted or top-dose-only effect, or another doubt; inactive means no such curve, though single readings can be large or run the other way.

SMILES | Pf growth 48h | Shiga toxin inh | Cycloheximide cs | LmPK inhibitor | Pf growth 96h
C/C(=N\NC(=S)NC1CCCCC1)c1cccc(C(F)(F)F)c1 | 3.7µM* | 3.1 | -0.9 | -2.1% | ?
CCc1nnc(NC(=O)c2ccc(N3C(=O)CCC3=O)cc2)s1 | 41.6% | 34.5 | 16.3* | 4.1% | 45.9%
CS(=O)(=O)N1N=C(c2ccc3nccnc3c2)CC1c1ccccc1 (configuration not stated) | ? | 34.7 | 17.0* | 4.2% | ?
COCCCn1c(N)c(-c2nc3ccccc3n2C)c2nc3ccccc3nc21 | ? | 13.3 | 0.3 | 2.6% | .
Cc1ccccc1NC(=O)/C(C#N)=C\c1cn(CC(=O)O)c2ccccc12 | -2.1% | -15.8 | 7.6 | 0.7% | ?
CCC(=O)Nc1sc(C(=O)OC)c(C)c1C(=O)OC | 6.1% | 12.5 | -4.8 | 2.2% | 13.5%
Cc1cc2nc(/N=C(\N)NC(=O)C(C)C)nc(C)c2cc1C | 2.62µM* | -6.5 | 7.6 | 6.3% | 2.62µM*
CCCCC1=CC2=CC(=O)C(C)(OC(=O)CC)C(=O)C2=CN1CCc1ccc(Br)cc1 (configuration not stated) | 9.28µM* | -2.0 | -4.3 | -2.6%[11.5 µM] | ?
CCCn1c(CN2CCN(C(=O)c3ccco3)CC2)nc2cc(S(=O)(=O)N(C)C)ccc21 | 10.4µM* | . | . | . | 9.28µM*
CCOC(=O)CC1(NC(=O)C2CCC(=O)N(CCc3ccc(OC)cc3)C2)CCCCC1 (configuration not stated) | ? | 2.2 | 28.5* | 9.5% | ?
O=C(Nc1ccc2c(c1)OCO2)C1CCCCC1 | 30.5% | 38.1* | 32.7* | 1.0% | ?
Cc1cc(C(=O)NNC(=O)NC(C)C)no1 | 10.2% | 24.4 | -3.3 | -6.3% | 30.9%
O=C(CCl)c1ccc2c(c1)CCN2C(=O)C1CC1 | -15.3% | 18.8 | 12.0 | -1.5% | 10.4µM*
CCCN1CCN(CC(O)COC(c2ccc(OC)cc2)c2ccc(OC)cc2)CC1 (configuration not stated) | -24.4% | -18.1 | 1.8 | -3.3% | 26.2%
Cc1ccc(NC(=O)c2ccc(OC(=O)CCN3C(=O)c4ccccc4C3=O)cc2)cc1 | 198.4% | 72.3* | 36.7* | 0.9% | .
Cc1ccc(OCC(=O)Nc2ccccc2C(=O)N2CCCC2)cc1 | 10.1% | 6.6 | 8.6 | -5.0% | -23.0%
COc1ccccc1Nc1nc2ccccc2[nH]1 | ? | 90.9* | 28.6* | -13.4% | ?
CN(C)c1ccc(C2C3CCCc4ccccc4C3=NN2C)cc1 (configuration not stated) | 22.9% | 96.5* | 58.9* | 3.1% | 58.6%
O=C(NCCCN1CCc2ccccc2C1)C1CCN(c2nnc(-n3cccc3)s2)CC1 | 4.15µM* | 17.2 | 12.5 | 0.6% | ?
COc1ccc(C2CC(c3c(-c4ccccc4)c4cc(Cl)ccc4[nH]c3=O)=NN2S(C)(=O)=O)cc1 (configuration not stated) | ? | -19.7 | -4.2 | 2.1% | .
O=[N+]([O-])c1ccccc1-c1ccc(C(=S)N2CCCCC2)o1 | 135.6% | 62.5* | 58.3* | -4.0% | 181.7%
CN(CC(=O)Nc1ccc(Cl)cc1)C(=O)CCC1CCCC1 | 1.2% | -8.5 | -3.8 | -5.6% | 1.7%
NS(=O)(=O)c1cccc(NC(=O)CSc2nnc(C3CC3)n2Cc2ccccc2)c1 | -3.1% | -5.5 | 0.9 | 5.6% | 8.9%
Cc1ccc(NC(=O)N(Cc2cccs2)Cc2cc3cc4c(cc3[nH]c2=O)OCO4)cc1 | ? | -17.5 | 1.3 | 7.0% | ?
Oc1ccc(C=Nc2ccc(N3CCOCC3)cc2)c(O)c1 | -29.9% | -4.4 | -6.3 | -12.2% | .
SMILES | Pf growth 48h | Shiga toxin inh | Cycloheximide cs | LmPK inhibitor | Pf growth 96h
COc1ccc(N2C(=O)C(C)C(Cc3ccc(C)cc3)C2=O)cc1 (configuration not stated) | 40.8% | . | 11.9 | 0.2% | ?
CC(=O)N(Cc1ccc(F)cc1)c1cccc(C)c1C | -8.4% | -10.4 | -1.6 | 0.9% | 0.0%
CN(C)C(CNC(=O)c1ccc(Cl)c(S(=O)(=O)N2CCCCCC2)c1)c1ccccc1 (configuration not stated) | 5.22µM* | . | . | . | ?
Cc1ccc(CNc2nc3ccccc3n3nnnc23)cc1 | 55.3% | -46.1 | 22.8 | -6.3% | 15.1%
O=C(c1cc([N+](=O)[O-])[nH]n1)N1CCSCC1 | 2.3% | -3.8 | -1.0 | 2.2% | 20.4%
Cc1cccc(NC(=O)/C=C/c2ccc(Cl)cc2)n1 | 128.5% | 65.4* | 35.1* | -18.4% | ?
CC(C)C(=O)N1CCN(c2ccc([N+](=O)[O-])c(NC(C)c3ccccc3)c2)CC1 (configuration not stated) | 9.28µM* | -5.5 | 1.2 | -1.4% | -18.4%
O=C(CSc1ncn[nH]1)N1CCCCC1 | 88.5% | -6.7 | -0.2 | -4.0% | 39.7%
CCCSCCCNC(=O)c1ccc(C)c(NC(=O)C2=C(C)OCCS2)c1 | ? | -5.7 | -0.4 | -0.6% | -15.4%
Cc1nnc(NC(=O)CSc2ccccc2N)s1 | 26.7% | 38.5 | 25.9* | -0.5% | ?
